# Screening results (PubChem BioAssay)
# DT40 TDP1 no CPT: qHTS for Inhibitors of human tyrosyl-DNA phosphodiesterase 1 (TDP1): qHTS in cells in absence of CPT. DT40 Tdp1-/- hTDP1 cells, no CPT, ATP luminescence, 48 h. actives 15% (n = 420,000). Potency, µM (top dose mostly 46.2 µM), inactives show top-dose activity change, negative = growth inhibition, actives largely listed as inhibitors; note: potency is the fitted concentration of half-maximal effect; % is set by controls: 0 for no effect and ±100 for the full control effect; nearly all actives have a fitted effect of over 55% in size
#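 A cellular qHTS used chicken DT40 cells lacking endogenous Tdp1 but carrying stably transfected human TDP1. Compounds were applied without camptothecin, and cell growth kinetics were judged by ATP-dependent luminescence after ≥48 hr.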
# TDP1 block: qHTS Assay for Inhibitors of Tyrosyl-DNA Phosphodiesterase (TDP1). recombinant TDP1, AlphaScreen DNA substrate cleavage. Potency, µM (highest dose often 130 µM), inactives show at the highest dose activity change, negative = inhibition, actives largely listed as inhibitors. actives 0.28% (n = 350,000). AID 485290, 2010; note: potency is the fitted concentration of half-maximal effect; % is set by controls: 0 for no effect and ±100 for the full control effect; nearly all actives have a fitted effect of over 40% in size
# Target sequence (Q9NUW8 whole entry, looked up): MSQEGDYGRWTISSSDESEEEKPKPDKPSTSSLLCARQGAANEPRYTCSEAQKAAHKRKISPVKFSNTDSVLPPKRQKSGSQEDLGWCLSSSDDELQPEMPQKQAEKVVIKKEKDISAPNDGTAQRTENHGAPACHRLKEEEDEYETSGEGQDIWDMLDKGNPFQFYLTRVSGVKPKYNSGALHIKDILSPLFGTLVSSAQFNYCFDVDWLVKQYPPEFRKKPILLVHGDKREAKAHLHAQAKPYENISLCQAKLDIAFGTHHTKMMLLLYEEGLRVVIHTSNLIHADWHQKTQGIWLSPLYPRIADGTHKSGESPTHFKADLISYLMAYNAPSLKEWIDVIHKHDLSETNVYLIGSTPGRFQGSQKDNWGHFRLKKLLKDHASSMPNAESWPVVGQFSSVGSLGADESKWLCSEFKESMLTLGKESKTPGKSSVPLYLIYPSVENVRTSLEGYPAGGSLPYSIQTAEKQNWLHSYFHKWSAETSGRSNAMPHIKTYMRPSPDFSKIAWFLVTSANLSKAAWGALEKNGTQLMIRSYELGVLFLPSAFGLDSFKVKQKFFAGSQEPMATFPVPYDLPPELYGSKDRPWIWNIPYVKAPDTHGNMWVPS
#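 Recombinant human Tdp1 (E. coli-expressed, 1 nM final) preincubated with compounds 15 min at room temperature, then 5'-biotin/3'-phosphotyrosine-FITC DNA substrate (15 nM final) added for 5 min. AlphaScreen beads (10 ug/ml final) added 10 min; cleavage lowers signal.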
# TGFb SMAD3 inh: qHTS for Inhibitors of TGF-b | HepG2 CAGA-GFP TGF-b/SMAD3 reporter, GFP fluorescence, 18 h; TGF-beta stimulated, 500 pg/mL final | actives 1.2% (n = 410,000) | AID 588855, 2011 | Potency, µM (series often up to 46.1 µM), without a hit: top-dose activity, negative = inhibition, most hits filed as inhibitors; note: potency is the fitted concentration of half-maximal effect; % is set by controls: 0 for no effect and ±100 for the full control effect; nearly all actives have a fitted effect of over 65% in size
#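 HEPG2 CAGA-GFP, 1000 cells/well; 2 h settle, 37 C; cpd via pin tool; TGF-b 500 pg/mL final; 18 h, 37 C; GFP imaging ex488/em500-530; %Activity normalised to -TGF-b and +DMSO controls; CRC fit, curve class.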
# HepG2 tox: qHTS for Inhibitors of TGF-b: Cytotox Counterscreen; HepG2 CAGA-GFP viability, ATP luminescence, 18 h; Potency, µM (titrated, usually from 46.1 µM), for inactives: top-dose activity change, negative = cytotoxicity, usual class: cytotoxic; actives 0.76% (n = 410,000); note: potency is the fitted concentration of half-maximal effect
#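 CellTiter-Glo luminescence gave cytotoxicity after 18 hours at 37 degrees C. The cells were HepG2 CAGA-GFP in 1% FBS DMEM, stimulated with 500 pg/mL TGF-beta after compound addition. %Activity was normalised to no-cell wells (complete cell-killing) and DMSO (no toxicity), and curves were fitted and classified.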
# IL1B secr inh: qHTS for Inhibitors of Inflammasome Signaling: IL-1-beta AlphaLISA Primary Screen | THP-1 LPS/ATP IL-1B secretion, AlphaLISA, 16 h; stronger effect = lower value | activity change, % at 57.5 µM | actives 4.7% (n = 360,000) | AID 743279, 2014; in the data active = activity change below about -50%; inconclusive = mostly about -30% to -49%; note: % is set by controls: 0 for no effect and ±100 for the full control effect
#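 THP-1 cells pretreated 1 hr with compounds (up to 57.5 uM final), then stimulated with LPS (250 ng/mL final) plus ATP (1.25 mM final); secreted IL-1B measured by AlphaLISA after 16 hr, decreased signal indicating inhibition.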
# DT40 TDP1 CPT: qHTS for Inhibitors of human tyrosyl-DNA phosphodiesterase 1 (TDP1): qHTS in cells in presence of CPT | Potency, µM (doses to about 46.2 µM), for the others: at the highest dose activity change, negative = growth inhibition, actives largely listed as inhibitors | actives 12% (n = 420,000) | chicken DT40 Tdp1-/-;hTDP1 cells + 20 nM CPT, ATP luminescence, 48 h; note: potency is the fitted concentration of half-maximal effect; % is set by controls: 0 for no effect and ±100 for the full control effect; nearly all actives have a fitted effect of over 55% in size
#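 Chicken DT40 Tdp1-/- cells complemented with human TDP1, 400 cells/well, exposed to compounds plus 20 nM camptothecin for at least 48 h at 37 C; viability read as ATP content by CellTiter-Glo luminescence.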
# The depositor's hits bear a star; i = inactive; ? = inconclusive; nt = no result given; [ ] = remark or other dose. Hits are enriched below; roughly 19% of the tested compounds scored in any of these assays. Unless noted, calls come from the whole dose curve; as a rule, active = well fitted curve in the direction sought with a large enough effect; inconclusive = small, poorly fitted or top-dose-only effect, or another doubt; inactive = no such curve, though single readings can be large; an effect the other way counts as inactive or inconclusive.
SMILES,DT40 TDP1 no CPT,TDP1 block,TGFb SMAD3 inh,HepG2 tox,IL1B secr inh,DT40 TDP1 CPT
COc1ccc(-c2coc3c(O)c(OC)ccc3c2=O)cc1,?,10%[56.1 µM],nt,nt,nt,-22%
Cc1ccc(C(=O)Nc2cccc(NC(=O)c3cccs3)c2)c(C)c1,16µM*,nt,-19%,-18%,1,-67%
CCOc1ccc(S(=O)(=O)/N=C(/Nc2ccc(C(C)=O)cc2)c2ccccc2)cc1,13µM*,1%,?,-11%,-12,23µM*
Cc1cc(-c2ccc(S(=O)(=O)Nc3cccc(C(F)(F)F)c3)s2)on1,?,5%,-2%,-25%,nt,21µM*
CC/C=C\C/C=C\C/C=C\C/C=C\C/C=C\C/C=C\CCC(N)=O,nt,11%,nt,nt,nt,nt
Cc1cccc(N2CCN(S(=O)(=O)c3ccc4c(c3)CCCN4C(=O)C3CCC3)CC2)c1C,16µM*,6%,-24%,-5%,15,?
CC(C)c1ccc(CN2CCN(C(=O)CCl)CC2)cc1,0.73µM*,2%,?,-95%,-100*,1.2µM*
COc1ccc(S(=O)(=O)Nc2cccc(-c3ccc(N4CCCC4)nn3)c2)cc1OC,-26%,8%,?,-28%,nt,-28%
CCc1cc2c(cc3c(=O)n(CCCC(=O)NCc4cccc(Cl)c4)ncn32)s1,?,2%,-1%,-3%,nt,?
COC(=O)NC(CC(C)=O)c1cccc(F)c1 (stereo unspecified),nt,-3%[21 µM],nt,nt,nt,nt
CC(Cl)C(=O)N1c2ccccc2CCc2ccccc21 (stereo unspecified),13µM*,nt,-19%,-18%,-8,?
CCc1cc2c(cc3c(=O)n(CC(=O)NC4CCCCC4)nc(CC)n32)s1,-22%,5%,-23%,1%,nt,-4%
N#C/C(=C\c1ccccc1C(F)(F)F)C(=O)Nc1ccccc1,-12%,-1%,-11%,-28%,-70*,-26%
Cc1cccc(OC(=O)CSc2nnc(CNC(=O)c3ccccc3)o2)c1C,-8%,6%,-11%,10%,nt,-10%
COc1ccc(/C=N/NC(=O)c2nnn(-c3nonc3N)c2C)cc1OC,-9%,nt,-1%,4%,-4,?
COc1cc(OC)c(NC(=O)N2CCc3c([nH]c4ccccc34)C2c2ccccc2F)cc1Cl (stereo unspecified),23µM*,3%,2%,10%,nt,18µM*
CCOC(=O)N1CCN(Cc2cc(=O)oc3ccc4ccccc4c23)CC1,?,-4%,3%,-2%,-2,23µM*
CCc1ccc(S(=O)(=O)/N=C2/C=C(Sc3ncn[nH]3)C(=O)c3ccccc32)cc1,0.73µM*,9%,1.4µM*,2µM*,-99*,0.65µM*
CC(C)c1ccc2nc(N)sc2c1,26µM*,4%,-5%,5%,2,20%
COc1cccc(N=Nc2ccc3cccnc3c2O)c1,1.2µM*,nt,?,-10%,26,0.58µM*
COc1cccc(C(=O)NC(=S)N2c3ccccc3CC2C)c1OC (stereo unspecified),?,10%,-7%,-24%,5,-1%
CN(C)c1cccc2c1c(NC(=O)Nc1ccc(F)cc1F)nn2C,?,11%,-24%,-15%,-53*,?
COc1ccc(Cl)cc1NC(=O)N1CC(=O)Nc2sc3c(c2C1c1ccccc1)CCCC3 (stereo unspecified),?,0%,?,-21%,nt,?
CCCN(C/C=C/I)C1CCc2cccc(O)c2C1 (stereo unspecified),15µM*,-2%,nt,nt,nt,?
CC1CCCN(C(=O)C(=O)c2cn(CC(=O)N3CCCCCC3)c3ccccc23)C1 (stereo unspecified),-26%,4%,0%,-1%,-25,?
SMILES,DT40 TDP1 no CPT,TDP1 block,TGFb SMAD3 inh,HepG2 tox,IL1B secr inh,DT40 TDP1 CPT
COc1ccc(OC)c(Nc2ncnc3c2nc2n3CCCC2)c1,?,-5%,-19%,-18%,nt,9.2µM*
Cc1ccc(N(CC(=O)NCCc2ccc(Cl)cc2)S(=O)(=O)N(C)C)cc1,?,4%,-24%,-1%,nt,?
CN(CC(=O)Nc1cc(S(=O)(=O)N2CCCC2)ccc1Cl)Cc1nc2ccccc2c(=O)[nH]1,21µM*,nt,-13%,-12%,0,?
Cc1ccc2c(c1)c1c(c(=O)n(-c3ccccc3C)c(=O)n1CC(=O)NCCC1=CCCCC1)n2C,?,3%,2%,-1%,nt,?
CCOc1ccc(-c2nc(SCC(=O)NCCOC)c(-c3ccc(OC)c(OC)c3)[nH]2)cc1,?,5%,-27%,-33%,nt,-25%
CN(CC(=O)Nc1cccc(F)c1)C(=O)CCCc1nc2ccccc2c(=O)[nH]1,-5%,nt,5%,3%,12,?
Cc1ccc(S(=O)(=O)n2nc(-c3ccco3)nc2NCc2ccccc2Cl)cc1,?,9%,-7%,-1%,nt,?
CCCCc1nc2ccccc2n2c(-c3ccc(C)cc3)c3c(=O)n(C)c(=O)n(C)c3c12,12µM*,-3%,-2%,6%,nt,?
O=C(CCN1C(=O)/C(=C/c2ccc(F)cc2)SC1=S)NCCc1ccc(O)cc1,?,4%,4%,0%,3,-13%
Cc1ccc(N2CC(NC(=O)c3cccs3)CC2=O)cc1 (stereo unspecified),-16%,3%,-2%,-3%,nt,-3%
O=C(c1ccc(S(=O)(=O)c2ccccc2Cl)c([N+](=O)[O-])c1)N1CCCCCC1,18µM*,5%,?,-20%,-73*,21µM*
